The values below come from PubChem BioAssay (EPA / NIEHS).

Test [1] has as its target Cytochrome P450 2C19 (Homo sapiens) (UniProt P33261). Kind of test: NVS_ADME_hCYP2C19: NovaScreen (NVS) CYP450-related Enzyme Activity (ADME) Assay for human CYP2C19 (AID 2283113).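 Note: potency for inhibition seen as loss of fluorescent signal.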 In a few lines: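 Compounds first screened in duplicate at 10 uM, then confirmed in concentration series. Insect-cell-expressed human CYP2C19 turned over a fluorogenic substrate, and fluorescence was read after 1 h. Inhibition taken as signal loss relative to acetonitrile.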

The target in test [2] is human Beta-secretase (BACE), BACE1 (gene 23621) (UniProt P56817). Kind of test: NVS_ENZ_hBACE: NovaScreen (NVS) Enzymatic Assay for human Beta-secretase (BACE) (AID 2283140).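 Note: hits are inhibitors that reduce fluorescent substrate signal versus DMSO.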 The method in brief:
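Enzyme activity of SF9-produced BACE1 is measured cell-free by fluorescence, 1 hour post dosing, normalised to DMSO. Screening used 25 uM in duplicate, with concentration-response follow-up for actives.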

The target in test [3] is human Matrix Metalloproteinase-9 (MMP9), MMP9 (gene 4318) (UniProt P14780). As to the kind of experiment: NVS_ENZ_hMMP9: NovaScreen (NVS) Enzymatic Assay for human Matrix Metalloproteinase-9 (MMP9) (AID 2283190).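 Note: cell-free recombinant MMP9 protease activity read by fluorescent substrate signal; active means inhibition seen as loss of fluorescence signal versus DMSO.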 The method in brief:
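Cell-free fluorescence-intensity enzyme activity assay using extracted protein, read 1 h after dosing. Loss of signal versus DMSO baseline indicates inhibition; primary screen in duplicate at 25 uM, actives followed up in concentration series.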

The target in test [4] is human Ephrin type-A Receptor 1 (EphA1), EPHA1 (gene 2041) (UniProt P21709). Kind of test: NVS_ENZ_hEphA1: NovaScreen (NVS) Enzymatic Assay for human Ephrin type-A Receptor 1 (EphA1) (AID 2283158).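 Note: activity is signal loss versus DMSO meaning EphA1 kinase inhibition.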 The method in brief: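 Fluorescent substrate conversion, resolved by mobility-shift separation, measured 1 hour post-dosing using recombinant enzyme; signal loss relative to DMSO baseline. Single-concentration duplicates at 25 uM preceded singleton concentration series topping at 50 uM.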

Test [5] deals with human Phosphoinositide 3-kinase alpha (PI3Ka), PIK3CA (gene 5290) (UniProt P42336). As to the kind of experiment: NVS_ENZ_hPI3Ka: NovaScreen (NVS) Enzymatic Assay for human Phosphoinositide 3-kinase alpha (PI3Ka) (AID 2283196). The method in brief: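 Enzyme activity as fluorescence after mobility-shift separation of substrate and product, 1 h reaction, recombinant human PI3Kα; concentration-response to 50 uM max for chemicals passing a 25 uM duplicate screen.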

Test [6] deals with human Phosphodiesterase 10 (PDE10), PDE10A (gene 10846) (UniProt Q9Y233). As to the kind of experiment: NVS_ENZ_hPDE10: NovaScreen (NVS) Enzymatic Assay for human Phosphodiesterase 10 (PDE10) (AID 2283195). The method in brief: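 Fluorescence readout after mobility-shift separation of substrate and product, 1 h reaction with recombinant human enzyme. Single-concentration duplicates at 25 uM, then concentration-response up to 50 uM for chemicals reaching threshold; DMSO baseline.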

For test [7], the target named is human CYP2C9, CYP2C9 (gene 1559) (UniProt P11712). Kind of test: NVS_ADME_hCYP2C9: NovaScreen (NVS) CYP450-related Enzyme Activity (ADME) Assay for human CYP2C9 (AID 2283108). In a few lines: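 Fluorescence readout of CYP2C9 activity (SF9-expressed human enzyme) at 0.75 h. The primary screen used 10 uM in duplicate, with concentration-response follow-up for actives; acetonitrile was the negative control.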

The target of test [8] is rat CYP2A1, Cyp2a1 (gene 24894) (UniProt P11711). As to the kind of experiment: NVS_ADME_rCYP2A1: NovaScreen (NVS) CYP450-related Enzyme Activity (ADME) Assay for rat CYP2A1 (AID 2283114; active = hit-call score of the fitted dose curve at least 0.9, where 1 is the maximum; inactive = score below 0.9). In a few lines:
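Cell-free fluorescence enzyme-activity read on recombinant rat CYP2A1, taken 0.75 h post-dosing. Compounds were screened in duplicate at 10 uM, then hits tested in concentration series (max 20 uM); inhibition scored relative to acetonitrile baseline.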

The target in test [9] is rat CYP2C13, Cyp2c13 (gene 171521) (UniProt P20814). As to the kind of experiment: NVS_ADME_rCYP2C13: NovaScreen (NVS) CYP450-related Enzyme Activity (ADME) Assay for rat CYP2C13 (AID 2283121). In a few lines: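 Inhibition is read as decreased fluorescent product formation, referenced to acetonitrile vehicle. Cell-free recombinant rat Cyp2c13 reaction ran 0.75 hour; compounds first at 10 uM in duplicate, then concentration series for actives.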

The target of test [10] is sheep Cyclooxygenase-2 (Cox2), PTGS2 (gene 443460) (UniProt P79208). As to the kind of experiment: NVS_ENZ_oCOX2: NovaScreen (NVS) Enzymatic Assay for sheep Cyclooxygenase-2 (Cox2) (AID 2283231). In a few lines: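 Enzyme extracted from ovine placenta tested cell-free; activity read colorimetrically by absorbance 0.66 hour after dosing. Primary screen in duplicate at 25 uM; hits rerun as concentration series to 50 uM, loss of signal versus DMSO baseline.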

Test [11] addresses Cytochrome P450 3A4 (Homo sapiens) (UniProt P08684). Kind of test: NVS_ADME_hCYP3A4: NovaScreen (NVS) CYP450-related Enzyme Activity (ADME) Assay for human CYP3A4 (AID 2283110). The method in brief: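 Compounds screened in duplicate at 10 uM, with follow-up concentration-response for actives, against insect-cell-expressed recombinant enzyme. Activity read by fluorescence 0.33 h after dosing; loss of signal versus acetonitrile control indicates inhibition.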

In test [12] the target is human Dual Specificity Protein Phosphatase 3 (DUSP3), DUSP3 (gene 1845) (UniProt P51452). Kind of test: NVS_ENZ_hDUSP3: NovaScreen (NVS) Enzymatic Assay for human Dual Specificity Protein Phosphatase 3 (DUSP3) (AID 2283152). In a few lines: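 Cell-free fluorescence-intensity enzyme activity assay with recombinant protein and substrate; loss of signal fitted relative to DMSO baseline. Primary screen in duplicate at 25 uM, actives then run in concentration series; measured 0 h after dosing.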

Test [13] deals with sheep Cyclooxygenase-1 (Cox1), PTGS1 (gene 443551) (UniProt P05979). Kind of test: NVS_ENZ_oCOX1: NovaScreen (NVS) Enzymatic Assay for sheep Cyclooxygenase-1 (Cox1) (AID 2283239).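 Note: actives reduce cyclooxygenase activity so potencies are for inhibitors.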 In a few lines:
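Colorimetric enzyme readout using sheep seminal-vesicle cyclooxygenase-1, measured 0.66 h post-dosing. Single-concentration duplicates at 25 uM first, then concentration series for actives, with DMSO as baseline and plate controls.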

The target in test [14] is human Caspase 5 (CASP5), CASP5 (gene 838) (UniProt P51878). As to the kind of experiment: NVS_ENZ_hCASP5: NovaScreen (NVS) Enzymatic Assay for human Caspase 5 (CASP5) (AID 2283137). The method in brief:
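Caspase 5 enzyme activity, detected as fluorescence signal loss, is measured in a biochemical format using E. coli-expressed protein. Reading occurs 2 hours post-dosing. Screening runs at 25 uM, with confirmed actives titrated to 50 uM maximum.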

The target in test [15] is human Vascular Endothelial Growth Factor Receptor 1 (VEGFR1), FLT1 (gene 2321) (UniProt P17948). As to the kind of experiment: NVS_ENZ_hVEGFR1: NovaScreen (NVS) Enzymatic Assay for human Vascular Endothelial Growth Factor Receptor 1 (VEGFR1) (AID 2283226). The method in brief:
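Kinase activity of recombinant human VEGFR1 was read by fluorescence after electrophoretic separation of product from substrate, 1 h post-dosing; initial duplicate single-point testing at 25 uM, followed by concentration-series follow-up, with DMSO as baseline.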

Test [16] concerns the target Mitogen-activated protein kinase 3 (Homo sapiens) (UniProt P27361). Kind of test: NVS_ENZ_hMAPK3: NovaScreen (NVS) Enzymatic Assay for human Mitogen-Activated Protein Kinase 3 (MAPK 3) (AID 2283177). In a few lines: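 Chemicals were first tested in duplicate at 25 uM, with hits re-run as concentration series (max 50 uM). Recombinant enzyme activity, measured 1 h post-dose in a cell-free format, was read by fluorescence/mobility shift relative to DMSO.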

Test [17] has as its target Tyrosine-protein phosphatase non-receptor type 11 (Homo sapiens) (UniProt Q06124). Kind of test: NVS_ENZ_hPTPN11: NovaScreen (NVS) Enzymatic Assay for human Protein Tyrosine Phosphatase Non-receptor Type 11 (PTPN11) (AID 2283202). In a few lines:
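Compounds first tested in duplicate at 25 uM; those reaching ~30% inhibition rerun in singleton concentration-response, top 50 uM. Phosphatase activity measured after 0.5 h by fluorescence with mobility-shift separation, relative to DMSO.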

For test [18], the target named is Tyrosine-protein phosphatase non-receptor type 12 (Homo sapiens) (UniProt Q05209). As to the kind of experiment: NVS_ENZ_hPTPN12: NovaScreen (NVS) Enzymatic Assay for human Protein Tyrosine Phosphatase Non-receptor Type 12 (PTPN12) (AID 2283204). The method in brief:
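Single-concentration duplicates (25 uM) preceded singleton concentration-response up to 50 uM for chemicals passing threshold. Cell-free recombinant PTPN12 activity was read 1.33 h after dosing via fluorescence after mobility-shift separation; loss of signal versus DMSO.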

In test [19] the target is human Vascular Endothelial Growth Factor Receptor 3 (VEGFR3), FLT4 (gene 2324) (UniProt P35916). As to the kind of experiment: NVS_ENZ_hVEGFR3: NovaScreen (NVS) Enzymatic Assay for human Vascular Endothelial Growth Factor Receptor 3 (VEGFR3) (AID 2283229). In a few lines:
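Chemicals first run in duplicate at 25 uM, with actives re-tested in concentration series to a top of 50 uM. Recombinant VEGFR3 activity measured after 1 h via fluorescence with mobility-shift product separation; inhibition fitted relative to DMSO.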

The target in test [20] is human Vascular Endothelial Growth Factor Receptor 2 (VEGFR2), KDR (gene 3791) (UniProt P35968). As to the kind of experiment: NVS_ENZ_hVEGFR2: NovaScreen (NVS) Enzymatic Assay for human Vascular Endothelial Growth Factor Receptor 2 (VEGFR2) (AID 2283230). The method in brief: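 Cell-free recombinant VEGFR2 kinase, fluorescent substrate with electrophoretic mobility-shift separation; read 1 h after dosing. Screened at 25 uM in duplicate, hits to concentration-response up to 50 uM; loss-of-signal versus DMSO.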

The structures appear in SMILES notation. Records with an inconclusive call do not appear. The source made the active and inactive calls. Rule for the calls, unless noted: active = hit-call score of the fitted dose curve at least 0.9, where 1 is the maximum; inconclusive = response in the unintended direction; inactive = score below 0.9.

Chain of human Vascular Endothelial Growth Factor Receptor 1 (VEGFR1), FLT1 (gene 2321) (P17948 whole entry, looked up): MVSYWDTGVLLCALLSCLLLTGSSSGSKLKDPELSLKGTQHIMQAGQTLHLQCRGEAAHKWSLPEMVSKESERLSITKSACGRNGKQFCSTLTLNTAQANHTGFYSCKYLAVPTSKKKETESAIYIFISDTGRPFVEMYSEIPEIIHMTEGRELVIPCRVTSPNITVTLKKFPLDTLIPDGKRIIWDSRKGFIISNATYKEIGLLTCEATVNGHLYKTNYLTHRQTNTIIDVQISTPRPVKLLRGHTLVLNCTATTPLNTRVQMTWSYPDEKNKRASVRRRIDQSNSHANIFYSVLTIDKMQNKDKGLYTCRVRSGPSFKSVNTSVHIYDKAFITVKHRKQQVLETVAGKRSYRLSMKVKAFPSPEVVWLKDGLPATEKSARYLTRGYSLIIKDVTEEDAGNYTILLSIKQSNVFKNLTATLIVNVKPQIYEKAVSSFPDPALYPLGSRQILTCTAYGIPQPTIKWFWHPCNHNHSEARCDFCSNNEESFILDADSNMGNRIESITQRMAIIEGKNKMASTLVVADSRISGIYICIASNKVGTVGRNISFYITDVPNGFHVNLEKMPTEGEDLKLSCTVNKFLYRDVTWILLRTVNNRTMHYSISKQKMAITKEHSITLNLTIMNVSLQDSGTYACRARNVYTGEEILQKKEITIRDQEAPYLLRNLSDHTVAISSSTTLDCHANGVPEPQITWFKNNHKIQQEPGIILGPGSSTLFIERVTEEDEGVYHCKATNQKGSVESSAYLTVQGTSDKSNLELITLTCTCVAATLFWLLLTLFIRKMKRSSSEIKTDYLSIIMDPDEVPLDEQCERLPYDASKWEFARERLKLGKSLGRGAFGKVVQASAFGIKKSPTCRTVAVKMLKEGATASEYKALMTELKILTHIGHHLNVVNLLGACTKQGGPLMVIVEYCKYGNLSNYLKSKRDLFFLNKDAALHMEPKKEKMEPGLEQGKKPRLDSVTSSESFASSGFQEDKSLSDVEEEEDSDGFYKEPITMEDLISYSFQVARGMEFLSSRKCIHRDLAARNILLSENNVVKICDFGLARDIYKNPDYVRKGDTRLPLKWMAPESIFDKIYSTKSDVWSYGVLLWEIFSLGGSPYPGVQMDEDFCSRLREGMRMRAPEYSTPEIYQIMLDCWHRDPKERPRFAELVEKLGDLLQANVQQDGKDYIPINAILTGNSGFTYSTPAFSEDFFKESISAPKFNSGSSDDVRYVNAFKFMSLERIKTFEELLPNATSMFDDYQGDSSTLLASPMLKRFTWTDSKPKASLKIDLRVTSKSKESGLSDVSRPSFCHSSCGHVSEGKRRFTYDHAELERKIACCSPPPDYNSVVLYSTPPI
Chain of human Caspase 5 (CASP5), CASP5 (gene 838) (P51878 whole entry, looked up): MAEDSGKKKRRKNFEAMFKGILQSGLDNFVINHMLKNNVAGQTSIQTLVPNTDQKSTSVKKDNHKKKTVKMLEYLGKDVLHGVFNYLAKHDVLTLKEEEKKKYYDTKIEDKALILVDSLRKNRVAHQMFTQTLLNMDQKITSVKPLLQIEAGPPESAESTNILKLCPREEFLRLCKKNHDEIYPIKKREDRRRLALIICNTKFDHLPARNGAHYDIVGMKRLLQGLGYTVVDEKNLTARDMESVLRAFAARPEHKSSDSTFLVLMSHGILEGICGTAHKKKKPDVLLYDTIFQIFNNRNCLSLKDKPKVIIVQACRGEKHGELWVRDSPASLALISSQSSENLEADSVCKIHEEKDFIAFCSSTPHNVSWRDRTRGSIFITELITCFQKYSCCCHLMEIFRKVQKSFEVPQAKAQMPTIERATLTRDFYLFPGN
Chain of human Phosphodiesterase 10 (PDE10), PDE10A (gene 10846) (Q9Y233 whole entry, looked up): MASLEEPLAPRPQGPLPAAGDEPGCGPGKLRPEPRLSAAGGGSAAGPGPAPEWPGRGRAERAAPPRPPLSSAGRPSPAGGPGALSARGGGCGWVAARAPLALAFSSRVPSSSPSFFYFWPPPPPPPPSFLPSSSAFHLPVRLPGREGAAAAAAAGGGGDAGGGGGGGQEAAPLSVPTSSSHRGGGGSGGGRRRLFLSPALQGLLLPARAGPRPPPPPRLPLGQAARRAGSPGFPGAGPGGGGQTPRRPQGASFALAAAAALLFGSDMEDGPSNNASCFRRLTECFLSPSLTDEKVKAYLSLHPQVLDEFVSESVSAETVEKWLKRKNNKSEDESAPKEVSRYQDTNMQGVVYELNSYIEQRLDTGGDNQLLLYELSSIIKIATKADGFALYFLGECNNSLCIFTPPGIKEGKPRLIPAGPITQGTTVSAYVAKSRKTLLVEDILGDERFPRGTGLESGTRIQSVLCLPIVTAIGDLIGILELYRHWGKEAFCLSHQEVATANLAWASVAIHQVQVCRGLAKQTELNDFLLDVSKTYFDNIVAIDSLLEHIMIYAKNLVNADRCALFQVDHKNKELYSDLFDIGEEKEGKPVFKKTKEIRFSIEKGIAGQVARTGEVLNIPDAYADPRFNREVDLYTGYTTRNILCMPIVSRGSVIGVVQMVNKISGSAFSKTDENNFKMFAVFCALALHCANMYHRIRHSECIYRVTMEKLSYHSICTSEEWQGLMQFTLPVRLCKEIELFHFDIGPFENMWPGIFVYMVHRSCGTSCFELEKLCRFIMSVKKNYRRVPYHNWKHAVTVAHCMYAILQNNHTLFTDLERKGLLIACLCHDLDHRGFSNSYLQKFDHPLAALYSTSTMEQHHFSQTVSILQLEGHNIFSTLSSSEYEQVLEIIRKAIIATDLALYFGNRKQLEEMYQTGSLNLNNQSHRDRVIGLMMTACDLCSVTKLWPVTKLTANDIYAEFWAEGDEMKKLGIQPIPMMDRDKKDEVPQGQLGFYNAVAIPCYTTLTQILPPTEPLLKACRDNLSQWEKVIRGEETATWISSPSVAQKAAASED
Chain of human Ephrin type-A Receptor 1 (EphA1), EPHA1 (gene 2041) (P21709 whole entry, looked up): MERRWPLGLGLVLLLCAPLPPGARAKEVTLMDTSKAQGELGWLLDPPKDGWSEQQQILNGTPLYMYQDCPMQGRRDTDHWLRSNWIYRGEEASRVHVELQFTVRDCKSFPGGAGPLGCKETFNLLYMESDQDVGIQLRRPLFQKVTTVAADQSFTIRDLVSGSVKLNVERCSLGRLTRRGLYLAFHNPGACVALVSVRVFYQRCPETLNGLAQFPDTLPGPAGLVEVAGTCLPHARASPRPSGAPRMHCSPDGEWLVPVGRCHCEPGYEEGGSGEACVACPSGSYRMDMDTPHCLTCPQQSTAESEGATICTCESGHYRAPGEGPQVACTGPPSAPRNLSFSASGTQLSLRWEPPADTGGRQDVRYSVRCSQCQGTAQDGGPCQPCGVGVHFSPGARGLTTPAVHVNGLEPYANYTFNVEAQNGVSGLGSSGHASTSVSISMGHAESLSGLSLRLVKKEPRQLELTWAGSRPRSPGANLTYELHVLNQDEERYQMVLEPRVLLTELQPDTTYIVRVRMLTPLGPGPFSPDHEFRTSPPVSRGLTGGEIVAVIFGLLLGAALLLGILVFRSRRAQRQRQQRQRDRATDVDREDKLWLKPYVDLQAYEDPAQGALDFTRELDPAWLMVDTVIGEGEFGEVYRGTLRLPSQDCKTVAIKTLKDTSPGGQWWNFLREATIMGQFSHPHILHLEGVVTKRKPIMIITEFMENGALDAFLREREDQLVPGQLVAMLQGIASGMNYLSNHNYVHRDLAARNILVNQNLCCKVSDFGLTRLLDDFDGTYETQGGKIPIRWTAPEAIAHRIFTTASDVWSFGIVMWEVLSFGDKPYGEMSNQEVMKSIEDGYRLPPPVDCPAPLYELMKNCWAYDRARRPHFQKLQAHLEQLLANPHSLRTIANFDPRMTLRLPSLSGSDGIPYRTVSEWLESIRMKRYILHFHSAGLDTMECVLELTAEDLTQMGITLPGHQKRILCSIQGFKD
Chain of human Matrix Metalloproteinase-9 (MMP9), MMP9 (gene 4318) (P14780 whole entry, looked up): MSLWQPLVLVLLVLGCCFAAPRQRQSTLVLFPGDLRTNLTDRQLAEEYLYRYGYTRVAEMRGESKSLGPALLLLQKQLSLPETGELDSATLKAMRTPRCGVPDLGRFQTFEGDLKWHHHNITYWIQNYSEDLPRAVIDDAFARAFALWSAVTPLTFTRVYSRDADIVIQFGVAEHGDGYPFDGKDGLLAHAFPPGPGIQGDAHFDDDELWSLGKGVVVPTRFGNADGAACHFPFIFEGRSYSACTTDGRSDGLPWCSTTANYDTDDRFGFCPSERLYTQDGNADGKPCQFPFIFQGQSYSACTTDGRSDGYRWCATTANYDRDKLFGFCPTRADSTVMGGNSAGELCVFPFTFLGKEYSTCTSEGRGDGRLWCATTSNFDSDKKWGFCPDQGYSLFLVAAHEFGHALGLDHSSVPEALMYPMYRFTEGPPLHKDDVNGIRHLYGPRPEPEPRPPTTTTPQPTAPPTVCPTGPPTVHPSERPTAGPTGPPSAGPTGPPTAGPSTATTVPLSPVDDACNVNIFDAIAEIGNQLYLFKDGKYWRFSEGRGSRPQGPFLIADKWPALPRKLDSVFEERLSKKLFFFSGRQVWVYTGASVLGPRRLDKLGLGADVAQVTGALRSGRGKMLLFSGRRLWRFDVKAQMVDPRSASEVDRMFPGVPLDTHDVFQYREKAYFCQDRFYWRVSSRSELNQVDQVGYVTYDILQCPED
Chain of human Beta-secretase (BACE), BACE1 (gene 23621) (P56817 whole entry, looked up): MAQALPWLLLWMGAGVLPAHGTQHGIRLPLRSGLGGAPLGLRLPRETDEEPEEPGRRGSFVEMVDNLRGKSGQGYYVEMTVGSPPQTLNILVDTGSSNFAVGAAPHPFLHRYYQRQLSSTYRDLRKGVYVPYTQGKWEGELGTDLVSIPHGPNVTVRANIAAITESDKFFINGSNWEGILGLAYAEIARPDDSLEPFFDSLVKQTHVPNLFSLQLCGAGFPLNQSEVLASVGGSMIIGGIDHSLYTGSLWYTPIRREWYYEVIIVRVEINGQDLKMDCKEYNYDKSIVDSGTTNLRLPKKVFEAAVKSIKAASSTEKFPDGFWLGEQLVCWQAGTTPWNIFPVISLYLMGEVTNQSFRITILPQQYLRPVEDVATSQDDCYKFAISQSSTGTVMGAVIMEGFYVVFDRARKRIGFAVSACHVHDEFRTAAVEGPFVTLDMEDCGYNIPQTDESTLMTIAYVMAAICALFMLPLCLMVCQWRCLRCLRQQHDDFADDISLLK

As a reminder, the AC50 is the midpoint of the concentration-response curve, whichever way the signal moves. As for `C[C@]12CC[C@H]3C(=CCc4cc(O)ccc43)[C@@H]1CCC2=O`, the AC50 in [1] is 1.95 µM (active).

As to `CCC(C)CO` (stereo not given), in [2], the compound was called inactive. For the same compound, the AC50 in test [3] is 6.58 µM (active).

Regarding `Cc1cc(O)c(C(C)(C)C)cc1C(C)(C)C`, the compound was classed as inactive in [4] and in test [5].

`Nc1cc([N+](=O)[O-])cc(Cl)c1O`: in test [6], the result was inactive.

For the compound `C#CC(O)CCC` (stereo not given), in [6], the call was inactive.

On to `CC(C)=CCCC(C)O` (stereo not given), for which the compound was classed as inactive in test [7].

Turning to `CCCCCCCCn1sc(Cl)c(Cl)c1=O`, the AC50 in test [1] is 8.26 µM (active). Further, the compound was classed as inactive in test [8], in test [9] and in test [10].

For `COC(=O)c1ccc(C=O)cc1`, in test [11], the AC50 was 0.00779 µM (active).

With `O=C(c1ccccc1)c1ccc(O)cc1O`, the AC50 in test [12] is 16.5 µM (active); in test [3], 13.7 µM (active). Moreover, the call in test [4] was inactive.

In the case of `CC(C)CCCC(C)CCO` (stereo not given), in test [3], the AC50 is 6.27 µM (active). Further, the outcome in test [13] was inactive.

With `CCN(CC)c1ccc2c(c1)Oc1cc(N(CC)CC)ccc1C21OC(=O)c2ccccc21`, the result in test [6] was inactive.

For the compound `Cc1ccc(O)c(-n2nc3ccccc3n2)c1`, in [3], the AC50 was 9.4 µM (active).

As to `CC1=CC2C3C=CC(C3)C2C1C` (stereo not given), the AC50 in test [14] is 13.1 µM (active); in [13], 30.4 µM (active).

Turning to `Cc1cc(=O)[nH]c(C(C)C)n1`, the half-maximal activity concentration (AC50) in test [4] is 9.31 µM (active).

With `Brc1nc2ccccc2s1`, the outcome in test [4] was inactive.

Consider `Brc1ccccn1`, for which, in test [6], the outcome was inactive.

In the case of `O=C1c2c(O)ccc(Nc3ccc(CCO)cc3)c2C(=O)c2c([N+](=O)[O-])ccc(O)c21`, the AC50 was 4.49 µM (active) in test [1]; 0.148 µM (active) in [14]; 0.129 µM (active) in test [2]; 2.37 µM (active) in test [12]; 2.07 µM (active) in test [5]; 0.885 µM (active) in test [15].

For the compound `Nc1cccnc1N`, in [6], the compound was classed as inactive.

As to `CC1=CCC2C(=O)OC(=O)C2C1` (stereo not given), the result in [4] was inactive.

Regarding `O=C(Cl)c1ccc(Cl)cc1Cl`, the call in [6] was inactive.

Regarding `CC(=O)CCC(C)C`, the compound was called inactive in test [3].

On to `c1ccc(C[P+](c2ccccc2)(c2ccccc2)c2ccccc2)cc1`, for which the AC50 in test [1] was 1.87 µM (active).

Consider `CCCCCCCCCCCCCC[P+](CCCC)(CCCC)CCCC`, for which the AC50 in test [16] was 20.2 µM (active); in [3], 2.12 µM (active); in [17] it was 14.8 µM (active); in test [18] it was 18.5 µM (active); in test [15], 10 µM (active); in [19], 17.5 µM (active). The AC50 was 11.4 µM (active) in test [20] and 5.19 µM (active) in test [10].

In the case of `O=C1C=CC(=O)N1c1ccc(Cc2ccc(N3C(=O)C=CC3=O)cc2)cc1`, the AC50 in test [14] is 4.26 µM (active); in [3], 2.59 µM (active). In addition, the call in test [4] and in test [6] was inactive.

For the compound `C=CCOC(=O)CC(C)C`, the outcome in test [4] and in [15] was inactive.
